# Experimental data published in PubChem BioAssay AID651930 (Southern Research Specialized Biocontainment Screening …, 2012).
# Unmarked numbers belong to inactive results. Activity calls are given as the source filed them. No rule for the calls is given here.
# Assay: Vero 76 cell cytotoxicity, dose response, cytotoxicity control for VEEV inhibitor project, set 9 (AID 651930)
# Conditions: Vero 76 cytotoxicity; series mostly up to 25 µM
SMILES,outcome,viability
CCN1CCN(c2nc3ccc([N+](=O)[O-])cc3c(=O)n2-c2ccccc2)CC1,inactive,–
COc1ccc(NC(=O)c2cc([N+](=O)[O-])ccc2N=C2CN(C)CCN2C)cc1,–,90.4% [at 5 µM]
CNCCCN(C)Cc1nc2ccc([N+](=O)[O-])cc2c(=O)n1-c1ccccc1,inactive,–
CCN1CCN(Cc2nc3ccc(-c4cccnc4)cc3c(=O)n2-c2ccccc2)CC1,inactive,–
CNCCN(C)Cc1nc2ccc(C#N)cc2c(=O)n1-c1ccccc1F,inactive,–
O=c1nc(Nc2ccc(CCc3ccccc3)cc2)sc2ncccc12,inactive,–
CCN1CCN(Cc2nc3ccc([N+](=O)[O-])cc3c(=O)n2-c2ccccc2F)CC1,inactive,–
O=c1nc(Nc2ccccc2OCc2ccccc2)sc2ncccc12,inactive,–
COc1ccccc1-n1c(CN2CCNCC2)nc2ccc([N+](=O)[O-])cc2c1=O,inactive,–
CN1CCN(C)C(=Nc2ccc(C#N)cc2C(=O)Nc2cccc(F)c2)C1,inactive,–
O=c1nc(Nc2cccc(OCc3ccccc3)c2)sc2ncccc12,inactive,–
O=c1nc(Nc2ccc(OCc3ccccc3)cc2)sc2ncc(F)cc12,inactive,–
CN(C)c1ccc(-n2c(CN3CCNCC3)nc3ccc([N+](=O)[O-])cc3c2=O)cc1,inactive,–
CCN1CCN(CC2Nc3ccc([N+](=O)[O-])cc3C(=O)N2c2ccccc2F)CC1 (stereo unspecified),inactive,–
CN1CCN(C)C(=Nc2cc(Cl)c(C#N)cc2C(=O)Nc2ccccc2)C1,inactive,–
CCN1CCN(C(c2nc3ncc([N+](=O)[O-])cc3c(=O)n2-c2ccccc2)C(c2nc3ncc([N+](=O)[O-])cc3c(=O)n2-c2ccccc2)N2CCN(CC)CC2)CC1 (stereo unspecified),inactive,–
